# Measurements taken from PubChem BioAssay (NCATS).
# Inconclusive results are not listed. The source made the active and inactive calls. The call rests on the fitted dose curve; in most records, active means well fitted curve in the direction sought with a large enough effect; inconclusive means small, poorly fitted or top-dose-only effect, or another doubt; inactive means no such curve, though single readings can be large; an effect the other way counts as inactive or inconclusive.
# Assay: qHTS of pediatric cancer cell lines to identify multiple opportunities for drug repurposing: Confirmatory screen for RD cells (AID 1347124);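 further: cells exposed to compound for 48 h before viability readout; nearly all actives have a fitted effect of over 65% in size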
# Details: RD rhabdomyosarcoma cell viability; series mostly up to 45.9 µM; activity change, negative = cytotoxic: at the top concentration
# Outline: (§1)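 Cells (500-1,000/well) in growth media were settled 5 h at 37 degrees C, then given compounds for 48 h. Viability was read as CellTiter-Glo luminescence. Primary runs used MIPE at 11 points (0.78 nM-46 µM) and NPC at 8 points (0.59 nM-46 µM); follow-ups used 11 points.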
# On the % scale 0 is the no-effect control and ±100 the full control effect; potency means the concentration at half of the fitted maximal effect.
Structure (SMILES),"activity change, negative = cytotoxic",Potency
CC(C)(C(=O)NCC(F)(F)C(F)(F)F)C(=O)N[C@@H]1C(=O)Nc2ccccc2-c2ccccc21,8.34% (inactive),
O=C(O)CCC1CCC(c2cc(F)ccc2F)(S(=O)(=O)c2ccc(Cl)cc2)CC1 (stereo not drawn),-1.53% (inactive),
COc1cccc(-c2cc(=O)c3ccccc3o2)c1N,,465 nM (active)
CC(=NNC(=S)N1CCC1)c1ccccn1,22.3% (inactive),
O=C(Nc1cccc(Br)c1)c1cccc(S(=O)(=O)N2CCCCCC2)c1,6.84% (inactive),
CC(=O)O[C@]1(C(C)=O)CC[C@@H]2[C@@H]3C[C@H](C)C4=CC(=O)CC[C@]4(C)[C@H]3CC[C@@]21C,7.15% (inactive),
CC[C@]1(O)C[C@@H]2CN(CCc3c([nH]c4ccccc34)[C@@](C(=O)OC)(c3cc4c(cc3OC)N(C=O)[C@@H]3C45CCN4CC=C[C@](CC)([C@H]45)[C@@H](OC(C)=O)[C@]3(O)C(=O)OC)C2)C1 (stereo partly drawn),21.1% (inactive),
CN[C@@H](C)C(=O)N[C@H]1CN(C(=O)CC(C)C)CC[C@H]2CC[C@@H](C(=O)NC(c3ccccc3)c3ccccc3)N2C1=O,7.79% (inactive),
NC1=N[C@@]2(c3cc(NC(=O)c4ccc(F)cn4)ccc3F)COC[C@@H]2CS1,8.07% (inactive),
CO[C@H]1C[C@@H]2CC[C@@H](C)[C@@](O)(O2)C(=O)C(=O)N2CCCC[C@@H]2C(=O)O[C@H]([C@H](C)C[C@@H]2CC[C@H](OCCO)[C@H](OC)C2)CC(=O)[C@H](C)C=C(C)[C@@H](O)[C@@H](OC)C(=O)[C@H](C)C[C@H](C)C=CC=CC=C1C,6.98% (inactive),

# Assay: qHTS of pediatric cancer cell lines to identify multiple opportunities for drug repurposing: Confirmatory screen for Rh18 cells (AID 1347125); further: nearly all actives have a fitted effect of over 55% in size
# Details: Rh18 rhabdomyosarcoma cells, viability; series mostly up to 45.9 µM; activity change, negative = cytotoxic: at the top concentration
# Outline: as §1
Structure (SMILES),Potency,"activity change, negative = cytotoxic"
Cc1[nH]c(C=C2C(=O)Nc3ccc(S(=O)(=O)Cc4c(Cl)cccc4Cl)cc32)c(C)c1C(=O)N1CCC[C@H]1CN1CCCC1,26.1 µM (active),
CC(C)(C(=O)NCC(F)(F)C(F)(F)F)C(=O)N[C@@H]1C(=O)Nc2ccccc2-c2ccccc21,,-8.11% (inactive)
O=C(O)CCC1CCC(c2cc(F)ccc2F)(S(=O)(=O)c2ccc(Cl)cc2)CC1 (stereo not drawn),29.3 µM (active),
COc1cccc(-c2cc(=O)c3ccccc3o2)c1N,,-9.77% (inactive)
CC(=NNC(=S)N1CCC1)c1ccccn1,,-10.3% (inactive)
O=C(Nc1cccc(Br)c1)c1cccc(S(=O)(=O)N2CCCCCC2)c1,,-3.48% (inactive)
COc1ccc(-c2coc3cc(O)cc(O)c3c2=O)cc1,,9.72% (inactive)
CC[C@]1(O)C[C@@H]2CN(CCc3c([nH]c4ccccc34)[C@@](C(=O)OC)(c3cc4c(cc3OC)N(C=O)[C@@H]3C45CCN4CC=C[C@](CC)([C@H]45)[C@@H](OC(C)=O)[C@]3(O)C(=O)OC)C2)C1 (stereo partly drawn),,3.6% (inactive)
CCOc1ccc(Nc2nc(-c3c(C)nc4ccccn34)cs2)cc1,,-2.19% (inactive)
CN[C@@H](C)C(=O)N[C@H]1CN(C(=O)CC(C)C)CC[C@H]2CC[C@@H](C(=O)NC(c3ccccc3)c3ccccc3)N2C1=O,,-2.44% (inactive)
CC1(C)CCC[C@@]2(C)[C@@H]1CC[C@@]1(C)OC(=O)C[C@H]21,,-8.03% (inactive)
NC1=N[C@@]2(c3cc(NC(=O)c4ccc(F)cn4)ccc3F)COC[C@@H]2CS1,,-0.936% (inactive)
CO[C@H]1C[C@@H]2CC[C@@H](C)[C@@](O)(O2)C(=O)C(=O)N2CCCC[C@@H]2C(=O)O[C@H]([C@H](C)C[C@@H]2CC[C@H](OCCO)[C@H](OC)C2)CC(=O)[C@H](C)C=C(C)[C@@H](O)[C@@H](OC)C(=O)[C@H](C)C[C@H](C)C=CC=CC=C1C,,-28% (inactive)
